Assay outcomes: PubChem, National Center for Advancing Translational Sciences (NCATS)
Shiga inhibitor: A qHTS for Small Molecule Inhibitors of Shiga Toxin; Vero cells, Shiga toxin protein synthesis inhibition reporter; inhibition, % at 38.7 µM; 290,000 tested, 9.2% active; in the data active = inhibition mostly above about 28%, no sharp cut-off; inactive = mostly below about 43%; also: 0% is about no effect
CHX counter: Cycloheximide Counterscreen for Small Molecule Inhibitors of Shiga Toxin. max response, %. AID 2314, 2010. cell reporter, cycloheximide protein synthesis inhibition counterscreen. 300,000 tested, 12% active; in the data active = max response mostly above about 13%, no sharp cut-off; inactive = mostly below about 14%; also: read at 38.3 µM for the half of the compounds with a filed dose; 0% is about no effect
Lassa entry inh: qHTS for Inhibitors of binding or entry into cells for Lassa Virus | Lassa virus pseudotype entry inhibition, cell reporter | 300,000 tested, 1.2% active | Potency, µM (highest dose often 37.9 µM), inactives show top-dose activity change, negative = inhibition, usual class: inhibitors; calls by dose curve; tested in HEK293 cells; also: potency is read from the fitted curve at half-maximal effect; % is scaled to controls: 0 for no effect and ±100 for the full control effect; nearly all actives have a fitted effect of over 50% in size
MARV entry inh: qHTS for inhibitors of binding or entry into cells for Marburg Virus | Marburg virus pseudotyped entry inhibition, cell reporter | Potency, µM (titrated, usually from 37.8 µM), inactives show at the top dose activity change, negative = inhibition, hits mostly inhibitors | 300,000 tested, 1.8% active | AID 540276, 2011; calls by dose curve; tested in HEK293 cells; also: potency is read from the fitted curve at half-maximal effect; % is scaled to controls: 0 for no effect and ±100 for the full control effect
AMA1 RON2 block: qHTS for Inhibitors of AMA1-RON; Towards Development of Antimalarial Drug Lead: Primary Screen. Plasmodium falciparum AMA1 (3D7) - RON2 peptide interaction. 360,000 tested, 0.2% active. AID 720542, 2013. Potency, µM (top dose mostly 58.2 µM), without a hit: at the top dose activity change, negative = inhibition, most hits filed as inhibitors. AlphaScreen AMA1-biotinylated RON2 peptide binding; active = well fitted inhibition curve with a large enough effect; inconclusive = small, poorly fitted or top-dose-only effect; inactive = no such curve, though single readings can be large or run the other way;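 also: potency is read from the fitted curve at half-maximal effect; 0% = vehicle wells and -100% = peptide control; nearly all actives have a fitted effect of over 45% in size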
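AMA1 (3D7) with his tag at 25 nM final met compounds first, then biotinylated RON2 peptide at 25 nM; detection used donor plus acceptor beads, 10 µg/mL apiece, read by AlphaScreen after 30 min at room temperature.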
Numbers without * were called inactive; ? = inconclusive; . = no result shown; + = active, no number; [ ] = dose if it differs, or a comment. Only a selection was taken, and hits are over-represented in it overall.

SMILES	Shiga inhibitor	CHX counter	Lassa entry inh	MARV entry inh	AMA1 RON2 block
CCOC(=O)C(C)On1c(-c2cccc(Cl)c2)nc2ccc([N+](=O)[O-])cc21 (centres undefined)	101.9*	45.7*	?	-21.3%	-15.0%
CCOc1ccc(C(=O)Nc2cc(NC(=O)c3ccc(OCC)c(Cl)c3)cc(C(=O)O)c2)cc1Cl	-2.9	-3.1	-4.5%[46.1 µM]	9.3%[46.1 µM]	-1.5%
COc1ccc(N2CCN(c3ncnc4c3cnn4-c3ccc(C)cc3C)CC2)cc1	-3.9	-0.9	-24.7%	2.8%	-4.8%
O=C(c1ccc(CSc2nc3ccncc3n2Cc2ccccc2)cc1)N1CCCCCC1	.	.	-2.3%[46.1 µM]	26.1%[46.1 µM]	.
Cc1cccc(-c2cc(C(=O)Nc3ccc4c(c3)OCCO4)c3ccccc3n2)c1	96.2*	31.6*	-23.6%	-28.7%	-2.6%
Cc1cccc(C(=O)N2CCc3cc(-c4nc(NC(=O)CN5CCCC5)sc4C)ccc32)c1	1.9	1.0	?	10µM*	27.0%
Cc1cc(C)n2ncc(/C(N)=N/OC(=O)c3ccccc3F)c2n1	50.4*	24.9*	-22.7%	-2.2%	-22.2%
S=C(c1ccc(-c2ccc(Br)cc2)o1)N1CCCCC1	73.9	8.3	-29.5%	7.6%	?
CC1(C)Cc2c(cnn2-c2ccc(F)cc2)C(NC(=O)c2ccco2)C1 (centres undefined)	22.4*	12.6	-1.2%	0.2%	-8.4%
CCOC(=O)c1cnc(SCc2ccc(C)cc2)nc1N	106.5*	32.9*	?	-1.7%	29.0%
COc1ccc(OC)c(CCNC(=O)Cn2cccc2C(=O)c2ccccc2C)c1	-12.4	4.2	-6.1%	?	-21.5%
COc1cc(OC)cc(C(=O)NC(=S)Nc2ccc3c4c(cccc24)CC3)c1	7.9	14.3	-8.1%	-7.2%[46.1 µM]	-3.8%
CCOC(=O)C1CCN(C(=O)c2cc3ccc(OC)cc3[nH]2)CC1	47.6	26.8*	?	17.8%	-4.6%
CCCS(=O)(=O)NC(=O)C1(C)CCCN(C(=O)CCc2cccs2)C1 (centres undefined)	.	.	.	.	-4.0%
COc1cc(OC)cc(C(=O)NNc2nc3cc4c(cc3s2)OCO4)c1	-6.3	-0.9	4.7%	21.9%	74.4%
CCOC(=O)c1c(S(=O)(=O)NCC(=O)Nc2cc(C)ccn2)c(C)n(C)c1C	42.2	13.4*	?	3.4%[46.1 µM]	7.7%
COc1ccc(C2/C=C\CN(CC3CC3)C(Cc3ccccc3)C(=O)N2Cc2ccc(F)cc2)cc1 (centres undefined)	-3.2	16.3	.	.	.
S=C1NC2(CCCCC2)Nc2ccccc21	33.1	15.7*	.	.	-2.6%
COc1cc(/C(C)=N/Nc2ccc(C(=O)O)cc2)cc(OC)c1OC	171.1*	70.5*	?	?	11.1%
COc1ccc(NC(=O)CSc2nc(C)c3c(c2C#N)CCCC3)cc1	-25.1	1.6	-12.6%	-14.5%	-1.4%
Fc1ccccc1-c1nc2ccccc2[nH]1	111.2*	39.1*	10.0%	?	-0.6%
COc1ccc(N/C=C/C(=O)c2ccc(C)cc2)c([N+](=O)[O-])c1	.	.	?	?	-3.9%
O=C1NC[C@H](CCCCN2C[C@H](Cc3ccc(O)cc3)N(CCc3ccc(O)cc3)C(=O)C2=O)N(Cc2ccccc2)C1=O	.	.	.	.	3.3%
COc1ccccc1-c1cccc2nccn12	.	.	.	.	-10.1%
CC(C)(C)c1csc(N/N=C/c2ccc(O)cc2)n1	91.1*	46.8*	.	.	7.2%
SMILES	Shiga inhibitor	CHX counter	Lassa entry inh	MARV entry inh	AMA1 RON2 block
CCN(CC)CC(=O)NC1CCCc2c1cnn2-c1cc(F)cc(F)c1 (centres undefined)	.	.	.	.	-0.7%
COc1ccc(/C=N/NC(=O)c2cccc([N+](=O)[O-])c2)cc1OC	17.4	1.0	4.1%	7.9%	14.7%
Cn1nc(C(=O)Nc2ccc(S(=O)(=O)NCc3ccco3)cc2)c2ccccc2c1=O	52.3*	52.6*	.	.	-1.4%
Nc1c(C(=O)Nc2ccc(Br)cc2)sc2nc(-c3ccncc3)ccc12	18.2	16.9	-8.7%[46.1 µM]	?	.
O=C(CCS(=O)(=O)c1cccs1)NC1CCCCCC1	115.3*	30.7*	?	?	2.3%
CCC(C)NC(=O)C1CCC(CNS(=O)(=O)c2ccccc2)CC1 (centres undefined)	-3.0	-2.5	.	.	27.7%
CCOC(=O)N1CCN(S(=O)(=O)N2CCCC(C(=O)NCCCN3CCCCC3)C2)CC1 (centres undefined)	-10.0	-1.6	.	.	-1.9%
O=C(CSc1nc2ncc(Br)cc2[nH]1)c1cccc([N+](=O)[O-])c1	6.5	0.4	-16.6%	-24.1%	9.1%
C/C(=N/NC(=O)c1ccccn1)c1ccco1	22.9	3.4	?	?	5.2%
Fc1ccc(Nc2ccnc(Nc3ccc(F)cc3)n2)cc1	+	72.4*	0.9%	8.4%	-1.2%
CN1CCc2c(sc(NC(=O)C3COc4ccccc4O3)c2C(N)=O)C1 (centres undefined)	31.8	22.2*	?	16.5%	-1.0%
